# Sampled rows, rich in hits. Any-hit rate of the full collection: about 3.4%.
# NF-kB neuron act = raises NF-kB expression in human neuronal cells; NF-kB reporter expression; active compounds read high; fold change at 12.5 µM; hit rate 1.6% among 190,000; in the data active = fold change above about 3.3
# hgDAF12 agonist = activates the H. glycines DAF-12 receptor ligand-binding domain; hit rate 1.8% among 370,000; HEK293 GAL4-hgDAF12 UAS-luciferase reporter, agonist luminescence; normalized to butyrate control; AID 687014; activation, % at 6.8 µM;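 active = activation above a cutoff set at the mean of all screened compounds plus 3 SD, cut at about 10% in these data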
# ssDAF-12 act = activates DAF-12 receptor from parasite S. stercoralis | HEK293 ssDAF-12/GRIP1 lit1-tk-luc reporter, luminescence; % of 3 µM dafachronic acid response | activation, % at 6.8 µM | hit rate 1% among 370,000;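 active = activation above the mean over all tested compounds plus 3 SD, cut at about 0.9% in these data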
# APP 5'UTR act = APP 5'UTR luciferase reporter activation; SH-SY5Y APP 5'UTR luciferase reporter, luminescence; zero percent = DMSO vehicle wells; activation, % at 2 µM; hit rate 1% among 190,000; AID 1276;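 active = activation above a set limit, based on mean plus 3 SD of controls, cut at about 140% in these data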
# hcDAF-12 act = H. contortus DAF-12 activation, primary screen; HEK293 hcDAF-12 lit1-tk-luc reporter, luminescence; 0% DMSO, 100% Δ7-dafachronic acid; AID 652067; hit rate 1.4% among 370,000; activation, % at 6.8 µM;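 active = activation above the mean of all tested compounds plus 3 SD, cut at about 5.5% in these data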
# LXR ag = activates human LXR-beta, counter-screen for hcDAF-12 agonists | shares compounds with hcDAF-12 act | activation, % at 6.8 µM | 3,400 tested, under 10 active | HEK293 Gal4-LXR tk-luc reporter, luminescence, 24 h; normalized: DMSO 0%, positive control 100%;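 active = mean percent activation of the reporter above a cutoff set as the average over tested compounds plus their standard deviation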
# Target sequence (P55055 whole entry, looked up, the tested form may be a part): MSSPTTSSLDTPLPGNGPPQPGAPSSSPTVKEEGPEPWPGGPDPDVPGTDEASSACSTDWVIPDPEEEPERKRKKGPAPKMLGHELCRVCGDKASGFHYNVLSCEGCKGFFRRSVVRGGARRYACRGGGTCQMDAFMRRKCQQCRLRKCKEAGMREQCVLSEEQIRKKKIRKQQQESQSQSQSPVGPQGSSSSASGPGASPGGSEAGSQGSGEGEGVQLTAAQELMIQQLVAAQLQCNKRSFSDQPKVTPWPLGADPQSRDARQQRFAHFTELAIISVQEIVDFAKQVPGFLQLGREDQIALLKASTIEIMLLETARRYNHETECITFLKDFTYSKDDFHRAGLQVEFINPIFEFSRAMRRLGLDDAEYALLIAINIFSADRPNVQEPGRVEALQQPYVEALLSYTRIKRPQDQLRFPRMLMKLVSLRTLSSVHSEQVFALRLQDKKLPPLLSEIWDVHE
# hcDAF12 ag = hcDAF-12 agonism, confirmation assay | shares compounds with hcDAF-12 act | HEK293 hcDAF-12 lit1-tk-luc reporter, luminescence; % of Δ7-dafachronic acid response | activation, % at 6.8 µM | hit rate 61% among 3,400 | AID 743032;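 active = mean activation across triplicate tests above the threshold derived from the earlier primary screen, cut at about 5.5% in these data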
# Hits are given with their value; n = inactive; x = no result shown.
SMILES,NF-kB neuron act,hgDAF12 agonist,ssDAF-12 act,APP 5'UTR act,hcDAF-12 act,LXR ag,hcDAF12 ag
O=C(Nc1nc2ccccc2[nH]1)Nc1ccccc1F,x,22,4.8,x,24,n,20
COC(=O)CNc1c(-c2ccccn2)nc2ccc(Br)cn12,n,n,n,n,7.8,n,6.2
Clc1ccc(C=Cc2ccccn2)c(Cl)c1,x,13,1.2,x,8.2,n,15
N#Cc1ccsc1NC(=O)COC(=O)c1cc2ccccc2cc1O,n,n,1.1,n,9.3,n,10
COc1ccc(-n2c(SCC(=O)Nc3ccc(NC(C)=O)cc3)nc3c([nH]c4ccccc43)c2=O)cc1OC,x,n,1.0,x,9.6,n,6.7
COc1cc(/C(C)=N/Nc2ccc(C(=O)O)cc2)cc(OC)c1OC,n,n,n,n,n,x,x
Cc1ccc2c(CC(=O)OCc3cc(=O)n4c(n3)sc3ccccc34)coc2c1,n,n,n,n,n,x,x
CCSc1cc(N2CCCC2)nc(-c2ccc(Cl)cc2)n1,x,n,n,x,n,x,x
Cc1cc2nc3c(c(=O)n2[nH]1)CCCC3,n,n,n,n,n,x,x
COc1ccccc1N1C(=O)C(Cl)=C(Nc2ccccc2O)C1=O,n,n,1.5,n,7.1,n,n
Cc1ccc(C=Nc2cc([N+](=O)[O-])ccc2C)s1,n,n,n,n,6.9,n,n
CNC(=S)N/N=C/c1c(C)nn(-c2ccccc2)c1Cl,n,n,n,n,n,x,x
CN1CCN(C(=O)c2cc3sc4ccccc4c3s2)CC1,x,13.1,n,x,7.3,n,n
Oc1ccc(-c2nc3ccccc3s2)cc1,x,24.2,1.3,x,7.6,n,8.1
COC(=O)C[C@@H]1CC[C@H]2[C@H](COc3ccc(NC(=O)C4CCC4)cc3C(=O)N2C)O1,x,n,n,x,n,x,x
C/C(=N\NC(=O)c1cc2ccccc2cc1O)c1cccs1,x,n,n,x,n,x,x
COc1ccc(C(=O)Nc2nccs2)cc1,x,n,n,x,n,x,x
COC(=O)[C@]12C[C@H](CC(=O)N3CCCC3)C(=O)N(CCC3=CCCCC3)C1=C[C@H](C1CCCC1)O[C@@H]2C,x,n,n,x,n,x,x
COc1ccc(C)cc1NC(=O)n1ncc2cc(Cl)ccc21,x,n,n,x,7.4,n,n
CCN(CC)C(=O)CC[C@@H]1CC[C@]2(CCCN(Cc3ccccc3)C2)O1,x,n,n,x,n,x,x
CC(=O)Nc1ccc(-c2cc(C(=O)O)c3ccc(C)cc3n2)cc1,x,n,n,x,n,x,x
COc1ccc(Nc2nccc3c2ncn3C)cc1,x,11.4,n,x,6.6,n,n
O=C(N/N=C/c1ccccc1)c1ccco1,x,n,n,x,n,x,x
COC(=O)C1CN(CCc2ccccc2)CCS(=O)(=O)N1Cc1ccc(Cl)cc1 (configuration not stated),x,n,n,x,n,x,x
COc1ccc2occ(C(=O)c3ccc(N)cc3)c2c1,x,n,n,x,n,x,x
SMILES,NF-kB neuron act,hgDAF12 agonist,ssDAF-12 act,APP 5'UTR act,hcDAF-12 act,LXR ag,hcDAF12 ag
O=C(CN1C(=O)C2(OCCCO2)c2ccccc21)NCc1ccc(F)cc1,x,n,n,x,n,x,x
Fc1ccc(/C=N/NC2=Nc3cccc4cccc2c34)cc1,n,22,2.2,167,15,n,11
Cn1nnnc1SCc1nc2ccccc2s1,n,n,2.1,n,8.7,n,8.5
Cc1ccc(NC(=O)Cc2c(Cl)cccc2Cl)cc1S(=O)(=O)N(C)C,n,n,n,n,11,n,n
C/C(=N\NC(=O)c1nn(C)cc1Br)c1ccncc1,n,n,n,n,n,x,x
C[C@@H]1N[C@H]2N(C1=O)c1ccccc1[C@@]21C[C@@H]2C(=O)N[C@](C)(O1)c1nc3ccccc3c(=O)n12,x,n,n,x,n,x,x
O=C(c1ccc(C(F)(F)F)cc1)N(CCCn1ccnc1)C(c1ccccn1)c1nc2ccccc2[nH]1 (configuration not stated),x,n,n,x,7.5,n,n
CCCCN(C(=O)c1cccc(S(=O)(=O)N2CCOCC2)c1)c1c(N)n(CCC)c(=O)[nH]c1=O,n,n,n,n,8.2,n,n
C/C(=N/NC(=O)c1cccs1)c1cccs1,x,12.7,n,x,6.9,n,n
CCN(CC)C(=O)CC[C@@H]1CC[C@]2(CCCN(Cc3ccc(Br)cc3)C2)O1,x,n,n,x,n,x,x

# Compound activity: PubChem, several laboratories
